Here are results for 11 compounds from PubChem BioAssay (EPA / NIEHS).

As a reminder, the AC50 is the midpoint of the concentration-response curve, whichever way the signal moves.

Values joined by “and” are separate entries in the source; they are usually repeats but may differ in a detail not shown here. Equal entries are not always repeated. Inconclusive results are not listed. Active and inactive are the calls of the source. The calls were made as follows, unless noted: active = hit-call score of the fitted dose curve at least 0.9, where 1 is the maximum; inactive = score below 0.9.

The first assay in a line: CCTE_Shafer_MEA_dev_AB: CCTE's Alamar Blue Assay for Cytotoxicity in the Neural Network Formation Assay, Shafer Lab (AID 2284083; active = hit-call score of the fitted dose curve at least 0.9, where 1 is the maximum;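 also: twelve days of exposure from plating with re-dosing on DIV 5 and 9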). In outline: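 Primary rat cortical neurons on PEI-coated 48-well MEA plates, 1.5 x 10^5 cells/well in laminin drop; compound exposure from day 0 of plating for twelve days, renewed at medium changes on DIV 5 and 9. Viability read as resazurin reduction by fluorescence, relative to DMSO.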
Regarding `Oc1c(Cl)cc(Cl)c(Cl)c1Cc1c(O)c(Cl)cc(Cl)c1Cl`, the AC50 is 8.76 µM (active) and 3.54 µM (active).
For `COCCOCCOCCO`, the outcome was inactive.
Same read-out and setting: in the case of `CN(C)CCOC(C)(c1ccccc1)c1ccccn1` (stereo not given) it was “inactive”; in that of `CS(=O)(=O)OCCCCOS(C)(=O)=O`, “inactive”.
On the same count and under the same terms, next, `COCCc1ccc(OCC(O)CNC(C)C)cc1` (stereo not given): “inactive”.

Another assay is described as follows: CCTE_Shafer_MEA_acute_LDH: CCTE's Lactate Dehydrogenase Assay for Cytotoxicity in the Neural Acute Assay, Shafer Lab (AID 2284086; active = hit-call score of the fitted dose curve at least 0.9, where 1 is the maximum;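 also: active means LDH release rises above DMSO vehicle level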). In short, it runs like this: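 Medium collected from MEA wells of primary rat cortical cultures (DIV 13 or 15) immediately after 40 min chemical exposure is assayed spectrophotometrically for lactate dehydrogenase activity. Endpoint fitted in positive direction versus DMSO.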
As for `CC1(C)CCC[C@]2(C)[C@H]3CCO[C@]3(C)CC[C@@H]12`, the call was inactive.
On the same count and under the same terms, next, `Oc1c(Cl)cc(Cl)c(Cl)c1Cc1c(O)c(Cl)cc(Cl)c1Cl`: “inactive”; `O=C(Nc1ccc2c(O)c(N=Nc3ccc(N=Nc4ccc(S(=O)(=O)O)cc4)cc3)c(S(=O)(=O)O)cc2c1)c1ccccc1`: “inactive”; `CN(C)C(=S)SC(=S)N(C)C`: “inactive”.
Same read-out and setting: next, `CCCCCCC(CO)CCCC` (stereo not given): “inactive”; `C=CC(C)(O)CCC=C(C)C` (stereo not given): “inactive”.
Still for that read-out and setting: in the case of `COCCc1ccc(OCC(O)CNC(C)C)cc1` (stereo not given) it was “inactive”.

A short description of a further assay: CCTE_Shafer_MEA_dev_mutual_information_norm: CCTE's Neural Network Formation Assay for Mutual Information Normalization, Shafer Lab (AID 2284091).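 As to AC50: potency is for a decrease in mutual information relative to DMSO.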 Here is the method: CCTE_Shafer_MEA_dev assay is conducted using Axion Biosystems 48 well microelectrode array (MEA) plates and Maestro recording system. Each well of the MEA plate contains a grid of 16 microelectrodes embedded in the culture surface. Electrically active cells, such as neurons, can be cultured over the electrodes, and electrical activity in these cells can be recorded extracellularly. The spontaneous firing of neurons is captured from each electrode on a microsecond timescale providing both temporally and spatially precise data. […] The CCTE_Shafer_MEA_dev assay uses primary cultures of rat cortical neurons. Recordings are made on days post-plating 5, 7, 9 and 12. As these cultures mature over time, neural networks develop functional activity and form cohesive networks in which electrical activity can be highly coordinated. CCTE_Shafer_MEA_dev_mutual_information_norm is 1 of 19 assay components of the CCTE_Shafer_MEA_dev assay. It is a measure of shared information between electrodes during a recording in a microelectrode array (MEA) using Axion Biosystems Maestro 768 channel amplifier with the AxIS adaptive spike detector. To collapse across multiple recordings made on days post-plating 5, 7, 9 and 12, the trapezoidal area-under-the-curve of the component is calculated.Data from the assay component CCTE_Shafer_MEA_dev_mutual_information_norm was analyzed into 1 assay endpoint. This assay endpoint, CCTE_Shafer_MEA_dev_mutual_information_norm, was analyzed in the negative analysis fitting direction relative to DMSO as the negative control and baseline of activity. Using a type of functional reporter, gain or loss-of-signal activity can be used to understand electrical activity.
On the day prior to culture, each well was coated thoroughly with 150 uL of 0.05% polyethyleneimine (PEI, Sigma Cat P3143) in 50 mM HEPES (Sigma Cat H7523) at a pH of 8. The plate was incubated at 37C for one hour. PEI was rinsed out with 500 uL of sterile water three times. Plates were stored at 4C until the day of culture. This culture was plated at a seeding density of 1.5 x 10^5 cells/well on a 48-well MEA plate, prepared as described above. Cells were administered via a 25 uL media/laminin ([…]; Sigma Cat L2020-1MG) drop directly onto the microelectrode array, as adding the cells with the laminin results in better attachment than pre-coating with laminin. After 2 hours, an additional 475 uL of cortical media was added and the cells returned to the incubator. Exposure starts at day 0 of plating and is continued over twelve days of network development until the experiment is terminated. Cells are fed with fresh medium on DIV 5 and 9, following the recordings on those days. The entire volume of media in the well is exchanged and any vehicle or compound treatment is renewed. Complete details are found in OP-NHEERL/ISTD/SBB/TJS/2015-03-r0 (available on request, email shafer.tim@epa.gov). Measurement of the electrical activity is non-invasive, and recordings can be made from the same plate over multiple different days of the culture. In cortical neurons, this allows for the measurement of extracellular action potentials over the period during which networks form in the MEA plate.
As to `FC(F)(F)COCC(F)(F)F`, the outcome was inactive.
Consider `Oc1c(Cl)cc(Cl)c(Cl)c1Cc1c(O)c(Cl)cc(Cl)c1Cl`, for which the AC50 is 578 nM (active) and 302 nM (active).
With `COCCOCCOCCO`, the compound was called inactive.
In the case of `CN(C)CCOC(C)(c1ccccc1)c1ccccn1` (stereo not given), the call was inactive.
Same read-out and setting: in the case of `CS(=O)(=O)OCCCCOS(C)(=O)=O` it was “inactive”; in that of `COCCc1ccc(OCC(O)CNC(C)C)cc1` (stereo not given), “inactive”.

The next assay is described as follows: CCTE_Shafer_MEA_dev_correlation_coefficient_mean: CCTE's Neural Network Formation Assay for Mean Correlation Coefficient, Shafer Lab (AID 2284093).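 As to AC50: well mean pairwise spike train correlation integrated as AUC over recording days 5 to 12; potency fitted for loss of correlation relative to DMSO vehicle wells.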 In outline: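 Spontaneous activity recorded on days 5, 7, 9 and 12 post-plating; pairwise spike correlations are averaged across active electrodes and collapsed to an area-under-curve. Rat cortical cultures are dosed from plating through 12 days, with compound renewed at media changes.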
`FC(F)(F)COCC(F)(F)F`: the result was inactive.
`Oc1c(Cl)cc(Cl)c(Cl)c1Cc1c(O)c(Cl)cc(Cl)c1Cl`: the AC50 was 765 nM (active) and 832 nM (active).
For `COCCOCCOCCO`, the compound was called inactive.
On the same count and under the same terms, next, `CN(C)CCOC(C)(c1ccccc1)c1ccccn1` (stereo not given): “inactive”; `CS(=O)(=O)OCCCCOS(C)(=O)=O`: “inactive”; `COCCc1ccc(OCC(O)CNC(C)C)cc1` (stereo not given): “inactive”.

A further assay can be described thus: IUF_NPC1b_proliferation_BrdU_72hr: Leibniz Research Institute for Environmental Medicine (IUF) 72-hour Neural Progenitor Cell Bromodeoxyuridine (BrdU) Proliferation Assay (NPC1b) (AID 2284207). In short, it runs like this:
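Neural progenitor spheres of human fetal origin are treated for three days; BrdU added for the last 16 h is quantified by luminescence ELISA, with DMSO as baseline and EGF/FGF omission as positive control.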
Take `Oc1c(Cl)cc(Cl)c(Cl)c1Cc1c(O)c(Cl)cc(Cl)c1Cl`: the AC50 was 13.4 µM (active).
Regarding `COCCOCCOCCO`, the result was inactive.
On the same count and under the same terms, in the case of `CN(C)CCOC(C)(c1ccccc1)c1ccccn1` (stereo not given) it was “inactive”; in that of `COCCc1ccc(OCC(O)CNC(C)C)cc1` (stereo not given), “inactive”.

The nature of the next assay: IUF_NPC1a_proliferation_area_72hr: Leibniz Research Institute for Environmental Medicine (IUF) 72-hour Neural Progenitor Cell Proliferation Area Assay (NPC1a) (AID 2284208). In outline: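 Proliferation read as increase in sphere area by phase-contrast imaging over 72 h continuous compound exposure (no renewal) of hNPC spheres grown with EGF/FGF at 37C, 5% CO2. Growth-factor withdrawal served as positive control; DMSO as baseline.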
On to `Oc1c(Cl)cc(Cl)c(Cl)c1Cc1c(O)c(Cl)cc(Cl)c1Cl`, for which the AC50 was 17.6 µM (active).
With `COCCOCCOCCO`, the outcome was inactive.
Same read-out and setting: next, `CN(C)CCOC(C)(c1ccccc1)c1ccccn1` (stereo not given): “inactive”.
The same measure, in the same setting: next, `COCCc1ccc(OCC(O)CNC(C)C)cc1` (stereo not given): “inactive”.

A short description of a further assay: IUF_NPC1_viability_72hr: Viability Assessment at 72 hours in the Leibniz Research Institute for Environmental Medicine (IUF) Neural Progenitor Cell Proliferation Assay (NPC1) (AID 2284209). In short, it runs like this:
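Spheres of primary human neural progenitors were plated singly in proliferation medium and treated for 72 h. Mitochondrial reduction of resazurin was then measured by fluorescence and analysed against DMSO controls.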
For `Oc1c(Cl)cc(Cl)c(Cl)c1Cc1c(O)c(Cl)cc(Cl)c1Cl`, the compound was called inactive.
The same measure, in the same setting: in the case of `COCCOCCOCCO` it was “inactive”.
Still for that read-out and setting: in the case of `CN(C)CCOC(C)(c1ccccc1)c1ccccn1` (stereo not given) it was “inactive”; in that of `COCCc1ccc(OCC(O)CNC(C)C)cc1` (stereo not given), “inactive”.

A short description of a further assay: CCTE_Mundy_HCI_Cortical_Synap_Neur_Matur_NeuriteSpotCountPerNeuriteLength: CCTE's Synaptogenesis and Neurite Maturation Assay in rat cortical cells for Neurite Spot Count per Neurite Length, Mundy Lab (AID 2284210). In outline:
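Neurite-associated synapse density (synaptophysin puncta per unit neurite length) is measured by fluorescence high-content imaging in rat cortical cultures treated from DIV 7 and fixed at DIV 12, with DMSO as negative control.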
As for `Oc1c(Cl)cc(Cl)c(Cl)c1Cc1c(O)c(Cl)cc(Cl)c1Cl`, the call was inactive.
Same read-out and setting: in the case of `COCCOCCOCCO` it was “inactive”; in that of `CN(C)CCOC(C)(c1ccccc1)c1ccccn1` (stereo not given), “inactive”; in that of `COCCc1ccc(OCC(O)CNC(C)C)cc1` (stereo not given), “inactive”.
